Measurements taken from the supplement of paper PMC11732987, “Enantioselective OTUD7B fragment discovery through chemoproteomics screening and high-throughput optimisation” (Communications Chemistry, 2025).

Legend:
Assay in all cases: log2 ratio of Biotin-Ahx-Ub-VS probe labelling (fragment/DMSO); higher = less target engagement (more negative = stronger competition), active = hit call of the paper (q ≤ 0.05, log2 ratio ≤ -1)
Settings in all cases: compound concentration: 200 uM; treatment time: 3 h
USP16 = USP16 (UniProt Q9Y5T5)
Summary of the method: (§1)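 Labelled DUBs were enriched with NeutrAvidin, digested with LysC and trypsin, and run by diaPASEF LC-MS/MS. The labelling used Biotin-Ahx-Ub-VS at 0.5 µM final for 1 h on HEK293T lysate (495 µg per sample) previously treated in triplicate with fragment at 200 µM or vehicle for 3 h. Values are average log2 fragment/vehicle ratios by unpaired t-test on global-median-normalised Spectronaut quantities of proteins with ≥2 unique peptides.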

USP19 = target: T1, USP19 (UniProt O94966)
T1 sequence (whole entry): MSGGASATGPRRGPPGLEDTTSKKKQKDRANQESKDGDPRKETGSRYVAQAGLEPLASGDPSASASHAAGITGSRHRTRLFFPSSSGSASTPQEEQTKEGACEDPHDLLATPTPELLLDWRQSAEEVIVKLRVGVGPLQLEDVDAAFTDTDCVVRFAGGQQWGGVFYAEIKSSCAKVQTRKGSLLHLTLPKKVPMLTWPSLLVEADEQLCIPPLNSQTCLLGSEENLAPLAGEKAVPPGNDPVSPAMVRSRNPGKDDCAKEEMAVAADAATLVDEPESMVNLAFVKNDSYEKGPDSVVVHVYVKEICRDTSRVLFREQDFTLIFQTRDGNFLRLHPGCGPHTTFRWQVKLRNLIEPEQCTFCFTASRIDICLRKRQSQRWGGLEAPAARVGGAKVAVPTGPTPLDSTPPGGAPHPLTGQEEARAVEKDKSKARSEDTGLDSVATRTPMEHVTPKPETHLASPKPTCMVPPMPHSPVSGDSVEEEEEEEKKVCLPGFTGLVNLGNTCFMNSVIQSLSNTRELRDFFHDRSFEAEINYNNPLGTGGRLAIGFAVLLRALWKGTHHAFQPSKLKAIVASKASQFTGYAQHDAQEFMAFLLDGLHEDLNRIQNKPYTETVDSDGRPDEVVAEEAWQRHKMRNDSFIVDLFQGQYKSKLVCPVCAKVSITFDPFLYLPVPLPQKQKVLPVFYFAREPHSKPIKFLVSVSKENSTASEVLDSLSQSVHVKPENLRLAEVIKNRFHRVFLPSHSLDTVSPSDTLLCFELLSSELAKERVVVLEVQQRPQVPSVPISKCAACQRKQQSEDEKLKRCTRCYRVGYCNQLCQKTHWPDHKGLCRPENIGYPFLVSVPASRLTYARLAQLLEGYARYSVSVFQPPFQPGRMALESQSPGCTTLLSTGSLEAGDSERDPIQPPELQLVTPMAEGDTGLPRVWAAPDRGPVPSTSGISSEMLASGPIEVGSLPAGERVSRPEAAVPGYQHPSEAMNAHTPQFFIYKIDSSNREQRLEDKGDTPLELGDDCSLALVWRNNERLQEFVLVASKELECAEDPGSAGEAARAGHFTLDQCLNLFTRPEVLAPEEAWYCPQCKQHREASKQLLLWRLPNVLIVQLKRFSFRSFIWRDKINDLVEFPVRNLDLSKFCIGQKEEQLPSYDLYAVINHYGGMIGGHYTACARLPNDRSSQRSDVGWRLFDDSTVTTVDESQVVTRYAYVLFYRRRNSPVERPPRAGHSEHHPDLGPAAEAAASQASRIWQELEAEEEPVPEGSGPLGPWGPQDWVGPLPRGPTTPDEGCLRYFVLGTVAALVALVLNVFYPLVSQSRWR
Summary of the method: as §1

USP24 = USP24 (UniProt Q9UPU5)
Summary of the method: as §1

USP25 = target: T2, USP25 (UniProt Q9UHP3)
T2 sequence (whole entry): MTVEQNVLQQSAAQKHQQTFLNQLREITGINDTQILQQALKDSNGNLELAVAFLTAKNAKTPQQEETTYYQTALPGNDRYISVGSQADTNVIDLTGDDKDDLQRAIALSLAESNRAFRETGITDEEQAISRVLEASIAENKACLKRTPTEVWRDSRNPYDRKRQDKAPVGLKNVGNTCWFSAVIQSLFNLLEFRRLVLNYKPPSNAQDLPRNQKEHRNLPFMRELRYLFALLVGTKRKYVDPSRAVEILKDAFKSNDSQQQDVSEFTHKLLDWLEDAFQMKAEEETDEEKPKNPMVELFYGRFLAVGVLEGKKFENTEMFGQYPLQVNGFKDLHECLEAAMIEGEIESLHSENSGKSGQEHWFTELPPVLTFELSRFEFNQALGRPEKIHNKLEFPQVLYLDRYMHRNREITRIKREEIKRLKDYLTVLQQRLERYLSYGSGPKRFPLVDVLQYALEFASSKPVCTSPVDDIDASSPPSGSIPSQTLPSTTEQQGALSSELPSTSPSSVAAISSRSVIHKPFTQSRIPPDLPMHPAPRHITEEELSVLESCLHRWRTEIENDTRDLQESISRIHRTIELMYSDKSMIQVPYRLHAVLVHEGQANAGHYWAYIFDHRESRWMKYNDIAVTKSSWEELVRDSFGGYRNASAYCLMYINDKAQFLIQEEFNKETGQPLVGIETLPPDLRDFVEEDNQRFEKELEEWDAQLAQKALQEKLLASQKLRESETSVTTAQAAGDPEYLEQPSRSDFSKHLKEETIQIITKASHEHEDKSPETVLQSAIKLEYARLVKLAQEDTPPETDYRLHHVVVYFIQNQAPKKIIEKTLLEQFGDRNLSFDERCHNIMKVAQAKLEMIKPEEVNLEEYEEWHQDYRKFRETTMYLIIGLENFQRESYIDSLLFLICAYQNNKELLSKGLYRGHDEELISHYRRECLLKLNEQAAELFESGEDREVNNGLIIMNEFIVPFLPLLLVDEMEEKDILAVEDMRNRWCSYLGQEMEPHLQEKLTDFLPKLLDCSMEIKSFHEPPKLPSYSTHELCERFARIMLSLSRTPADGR
Summary of the method: as §1

USP28 = target: T3, USP28 (UniProt Q96RU2)
T3 sequence (whole entry): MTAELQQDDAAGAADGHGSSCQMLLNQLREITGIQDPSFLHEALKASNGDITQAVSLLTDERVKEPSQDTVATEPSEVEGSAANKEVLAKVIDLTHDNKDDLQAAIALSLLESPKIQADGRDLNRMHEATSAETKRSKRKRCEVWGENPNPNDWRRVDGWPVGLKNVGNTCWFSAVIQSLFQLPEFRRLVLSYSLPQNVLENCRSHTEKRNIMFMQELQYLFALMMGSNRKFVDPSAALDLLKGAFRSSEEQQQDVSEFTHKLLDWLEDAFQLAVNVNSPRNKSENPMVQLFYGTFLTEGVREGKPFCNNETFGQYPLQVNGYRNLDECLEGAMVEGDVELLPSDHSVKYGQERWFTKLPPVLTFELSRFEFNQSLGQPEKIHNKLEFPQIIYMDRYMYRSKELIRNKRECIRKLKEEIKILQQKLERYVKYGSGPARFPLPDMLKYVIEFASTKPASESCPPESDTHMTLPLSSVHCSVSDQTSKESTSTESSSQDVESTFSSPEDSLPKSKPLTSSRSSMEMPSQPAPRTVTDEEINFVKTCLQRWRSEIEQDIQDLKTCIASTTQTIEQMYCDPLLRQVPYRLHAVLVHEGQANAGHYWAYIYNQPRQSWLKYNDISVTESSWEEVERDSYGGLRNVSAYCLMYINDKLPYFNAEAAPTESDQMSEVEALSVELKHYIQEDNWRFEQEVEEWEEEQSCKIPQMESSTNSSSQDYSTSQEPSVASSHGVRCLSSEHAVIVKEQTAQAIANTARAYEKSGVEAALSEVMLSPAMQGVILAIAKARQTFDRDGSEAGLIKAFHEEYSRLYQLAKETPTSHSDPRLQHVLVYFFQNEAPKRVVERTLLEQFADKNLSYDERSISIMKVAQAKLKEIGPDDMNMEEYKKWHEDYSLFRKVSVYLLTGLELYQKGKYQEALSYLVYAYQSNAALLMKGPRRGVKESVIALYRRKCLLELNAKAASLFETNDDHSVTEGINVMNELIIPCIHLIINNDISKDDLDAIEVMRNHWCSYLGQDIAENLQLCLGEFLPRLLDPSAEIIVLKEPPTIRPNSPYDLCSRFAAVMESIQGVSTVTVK
Summary of the method: as §1

Measured: log2 ratio of Biotin-Ahx-Ub-VS probe labelling

Chain of USP16 (Q9Y5T5 whole entry, looked up, the tested form may be a part): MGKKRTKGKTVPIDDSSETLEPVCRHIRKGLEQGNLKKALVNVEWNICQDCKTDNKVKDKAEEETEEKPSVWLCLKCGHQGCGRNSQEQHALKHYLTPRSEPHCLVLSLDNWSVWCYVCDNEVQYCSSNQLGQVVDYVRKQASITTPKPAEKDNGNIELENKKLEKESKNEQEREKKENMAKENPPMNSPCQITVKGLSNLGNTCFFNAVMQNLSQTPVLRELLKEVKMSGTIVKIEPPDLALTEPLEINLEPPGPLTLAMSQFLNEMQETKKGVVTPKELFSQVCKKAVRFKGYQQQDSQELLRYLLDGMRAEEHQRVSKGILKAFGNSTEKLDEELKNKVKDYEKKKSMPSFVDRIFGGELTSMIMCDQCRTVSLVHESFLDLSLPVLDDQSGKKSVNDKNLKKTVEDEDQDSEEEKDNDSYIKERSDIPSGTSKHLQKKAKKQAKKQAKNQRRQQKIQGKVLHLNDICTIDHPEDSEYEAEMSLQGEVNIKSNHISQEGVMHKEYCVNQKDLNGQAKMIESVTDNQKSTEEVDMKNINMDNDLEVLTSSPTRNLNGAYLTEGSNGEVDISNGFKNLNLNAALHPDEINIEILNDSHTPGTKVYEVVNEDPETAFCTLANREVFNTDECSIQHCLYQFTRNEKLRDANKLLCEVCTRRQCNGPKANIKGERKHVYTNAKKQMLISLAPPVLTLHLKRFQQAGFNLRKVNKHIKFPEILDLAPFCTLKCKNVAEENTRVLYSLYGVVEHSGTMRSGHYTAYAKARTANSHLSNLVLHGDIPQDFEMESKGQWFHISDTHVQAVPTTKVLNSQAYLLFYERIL
Chain of USP24 (Q9UPU5 whole entry): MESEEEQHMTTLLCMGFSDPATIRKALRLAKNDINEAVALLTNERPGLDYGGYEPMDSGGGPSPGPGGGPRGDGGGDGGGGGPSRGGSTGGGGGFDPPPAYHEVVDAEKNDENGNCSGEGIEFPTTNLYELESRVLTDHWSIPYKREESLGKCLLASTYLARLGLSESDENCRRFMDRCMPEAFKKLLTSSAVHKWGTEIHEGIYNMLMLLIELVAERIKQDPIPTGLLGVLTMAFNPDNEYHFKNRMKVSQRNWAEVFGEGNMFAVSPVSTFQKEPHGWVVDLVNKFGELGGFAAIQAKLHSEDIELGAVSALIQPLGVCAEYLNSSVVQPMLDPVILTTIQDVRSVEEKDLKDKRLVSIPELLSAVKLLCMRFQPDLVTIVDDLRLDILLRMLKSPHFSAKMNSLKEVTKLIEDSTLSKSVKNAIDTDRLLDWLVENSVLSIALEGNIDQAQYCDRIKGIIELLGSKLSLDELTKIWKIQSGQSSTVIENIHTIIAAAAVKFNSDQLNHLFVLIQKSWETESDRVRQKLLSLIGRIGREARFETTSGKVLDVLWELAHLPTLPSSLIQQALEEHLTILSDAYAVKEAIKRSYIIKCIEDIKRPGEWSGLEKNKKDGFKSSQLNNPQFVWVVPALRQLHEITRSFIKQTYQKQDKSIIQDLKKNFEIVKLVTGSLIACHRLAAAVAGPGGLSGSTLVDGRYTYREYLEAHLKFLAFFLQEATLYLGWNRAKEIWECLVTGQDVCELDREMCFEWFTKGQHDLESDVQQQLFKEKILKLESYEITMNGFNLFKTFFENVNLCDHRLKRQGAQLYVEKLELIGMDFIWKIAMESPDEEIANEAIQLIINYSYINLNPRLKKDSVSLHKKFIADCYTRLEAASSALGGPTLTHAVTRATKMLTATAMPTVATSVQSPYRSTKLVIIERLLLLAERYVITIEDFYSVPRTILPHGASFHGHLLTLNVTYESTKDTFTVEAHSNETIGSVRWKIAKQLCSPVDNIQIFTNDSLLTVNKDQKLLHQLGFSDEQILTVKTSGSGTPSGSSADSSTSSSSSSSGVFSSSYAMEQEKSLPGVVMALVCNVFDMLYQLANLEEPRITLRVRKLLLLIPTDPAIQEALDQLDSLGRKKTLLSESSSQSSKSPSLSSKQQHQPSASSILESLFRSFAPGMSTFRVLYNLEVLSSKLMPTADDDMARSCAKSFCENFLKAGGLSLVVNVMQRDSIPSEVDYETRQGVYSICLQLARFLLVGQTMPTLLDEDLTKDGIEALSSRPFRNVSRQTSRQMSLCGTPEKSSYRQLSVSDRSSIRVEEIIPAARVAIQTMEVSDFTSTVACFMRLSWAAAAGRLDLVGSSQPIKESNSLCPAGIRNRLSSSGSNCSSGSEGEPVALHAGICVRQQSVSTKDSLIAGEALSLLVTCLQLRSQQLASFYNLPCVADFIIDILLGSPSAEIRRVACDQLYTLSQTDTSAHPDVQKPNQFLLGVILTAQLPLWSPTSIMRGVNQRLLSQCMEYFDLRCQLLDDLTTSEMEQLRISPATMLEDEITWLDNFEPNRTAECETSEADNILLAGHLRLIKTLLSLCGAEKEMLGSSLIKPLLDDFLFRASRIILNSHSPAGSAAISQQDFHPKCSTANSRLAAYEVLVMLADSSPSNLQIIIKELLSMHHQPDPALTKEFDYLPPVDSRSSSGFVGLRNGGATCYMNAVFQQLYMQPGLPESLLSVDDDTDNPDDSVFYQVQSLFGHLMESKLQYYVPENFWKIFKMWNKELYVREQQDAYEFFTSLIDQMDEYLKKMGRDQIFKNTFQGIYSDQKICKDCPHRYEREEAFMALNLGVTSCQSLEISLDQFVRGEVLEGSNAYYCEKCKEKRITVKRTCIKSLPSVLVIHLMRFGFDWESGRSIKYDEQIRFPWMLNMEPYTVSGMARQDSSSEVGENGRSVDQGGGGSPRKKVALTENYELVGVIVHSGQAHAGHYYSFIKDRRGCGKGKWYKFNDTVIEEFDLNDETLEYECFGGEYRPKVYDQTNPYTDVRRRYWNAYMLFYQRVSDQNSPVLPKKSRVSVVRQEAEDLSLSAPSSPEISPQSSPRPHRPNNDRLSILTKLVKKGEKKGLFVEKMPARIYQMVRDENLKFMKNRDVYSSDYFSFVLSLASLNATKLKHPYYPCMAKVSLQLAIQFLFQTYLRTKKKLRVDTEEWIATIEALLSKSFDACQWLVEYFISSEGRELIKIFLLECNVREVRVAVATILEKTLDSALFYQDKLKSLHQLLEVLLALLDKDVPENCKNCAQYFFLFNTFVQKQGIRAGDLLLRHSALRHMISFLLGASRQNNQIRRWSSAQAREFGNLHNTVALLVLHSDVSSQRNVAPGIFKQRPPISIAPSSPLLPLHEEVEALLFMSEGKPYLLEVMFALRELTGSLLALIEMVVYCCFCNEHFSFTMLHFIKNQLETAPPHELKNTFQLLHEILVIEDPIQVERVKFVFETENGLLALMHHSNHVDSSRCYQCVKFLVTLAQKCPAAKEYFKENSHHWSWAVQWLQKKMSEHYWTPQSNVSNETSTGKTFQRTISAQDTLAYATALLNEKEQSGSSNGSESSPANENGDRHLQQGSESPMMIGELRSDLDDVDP

NC(=O)C1CCCN(C(=O)CCl)C1 (stereo not given)
inactive: USP16 -0.387 | USP19 -0.249 | USP24 -0.257 | USP25 -0.119 | USP28 -0.348
